The source of these data is PubChem BioAssay (NCI).

Several values for one entry are separate records, joined by “and”; a condition that tells them apart may be missing. Equal values may be shown once. About 83,000 compounds went through this panel and 20% of them were active in at least one assay; those are over-represented in the sample as a whole.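 Method: cells in 96-well plates; compound added at one concentration; 48 h incubation; percent growth measured; values under 10 scored active.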 Unmarked numbers belong to inactive results. Activity calls are given as the source filed them.

The subject of the assay is MDA-MB-468 breast. The assay can be described thus: NCI-60 one-dose screen, 48 h (100 = growth as untreated, 0 = no growth, -100 = all killed). To be noted: 10 µM unless noted.
For the compound `O=C1Nc2c(ccc(Cl)c2Cl)/C1=C/c1ccc(F)cc1`, the growth was 51.9%.
Regarding `Cc1cc2cc3c(=O)[nH]c(=O)cc-3n(CC(O)C(O)C(O)CO)c2cc1C` (stereo not given), the growth was 122%.
With `O=C(O)C(c1ccccc1)C(O)c1ccccc1` (stereo not given) the figure was 101%; with `O=C(/C=C/c1ccccc1)c1cccc(O)c1`, 111% and 90.2%; with `COc1ccc(-c2csc(NC(=O)Nc3nc(-c4ccc(OC)cc4)cs3)n2)cc1`, 47.3%.
Regarding `O=C1c2ccccc2C(=O)c2c1ccc1c(=O)n(-c3ccccc3C(F)(F)F)nnc21`, the growth was -50.3% (active).
As to `O=C(O)CCC(NC(=O)OCc1ccccc1)C(=O)O` (stereo not given), the growth was 101%.
With `COc1cc(C2CC(c3cc(Cl)c(C)cc3O)=NN2c2ccc(S(N)(=O)=O)cc2)cc(OC)c1OC` (stereo not given) the figure was 22.7%.
Turning to `CNC(=O)c1cc(Oc2ccc3c(c2)sc2nc(-c4ccc(N(C)C)cc4)cn23)ccn1`, the growth is 36.5%.
With `O=C1CCC(C(=O)NN(c2ccccc2)c2ccccc2)N1` (stereo not given), the growth is 94.5%.
As for `O=S(Nc1ccccc1)c1ccc(Cl)cc1` (stereo not given), the growth is 91.5%.
As for `Cn1c2nc3ccccc3c-2cc2ccccc21`, the growth is 41.3%.
The value for `O=C(CN1C(=O)S/C(=C\C(Cl)=C\c2ccccc2)C1=O)NC1C=CS(=O)(=O)C1` (stereo not given) was -54.5% (active); that for `O=C(CI)NC(=O)NC(=O)NCc1ccccc1` was 65.5%; that for `Cc1cc(N/N=C/c2nc(-c3ccc(Br)cc3)oc2C)c2cc(Br)ccc2n1` was -5.21% (active).
With `CCCCCCCCCCCCCCCC[N+](C)(CCO)Cc1cnc[nH]1` (stereo not given), the growth was -16% (active).
On to `CN(C)c1ccc2cc3c(cc2c1)Oc1ccccc1N3.[Cl][Zn][Cl]`, for which the growth was -10.4% (active).
The value for `COc1ccc(CCl)c(C)c1OC` was 109%; that for `COc1c(Br)cc(C(c2cc(Br)c(OC)c(Br)c2)c2ccccc2C(=O)O)cc1Br` was 100%; that for `NC(=S)N/N=C(/c1ccccc1)c1ccccc1N` was 18.4%.
Regarding `O=C(O)c1ccnc(Br)c1`, the growth was 91.1%.
With `CSc1ccc2c3c(n(C[C@H](O)CO)c(=O)c2c1)-c1ccccc1C3=O` the figure was 39.8%; with `CC(=O)Nc1cccc(Nc2nc(N[C@@H](C)c3ccccc3)c3ccccc3n2)c1`, -39.8% (active).
The value for `O=C(Nc1cnc(C(F)(F)F)cn1)c1cc(Cl)ccc1O` was -0.82% (active).
The value for `C=CCOc1c(Br)cc(Br)cc1Br` was 96.8%.
Regarding `S=c1[nH]nc2ccccn12`, the growth is 98.2%.
With `COc1ccc(CCN2C(=O)/C(=C/c3ccc(C4Oc5ccccc5C5CC(c6ccccc6)=NN54)cc3)SC2=S)cc1` (stereo not given) the figure was 118%; with `COc1ccc2c(c1)c(/C=N/Nc1ccnc3cc(Cl)ccc13)cn2C`, -87.3% (active); with `CC(C)=CCNc1ncnc2c1ncn2C1OC(CO)C(O)C1O` (stereo not given), -44.4% [1 mM] (active).
With `CCOc1nc(-c2ccccc2)cc2c(O)c(C(=O)n3nc(C)cc3C)[nH]c(=O)c12`, the growth was 99.1%.
`CC(=O)O[C@@H]1CCN2C(=O)N(C)c3ccccc3[C@@H]2C1`: the growth is 126%.
The value for `COc1ccc(-c2c(N)n[nH]c2-c2cc(OC)c(OC)c(OC)c2)cc1` was -0.0987% (active).
With `COC1OC(CO)C(OC)C(O)C1O` (stereo not given) the figure was 87.1%; with `COc1ncnc2c(-c3ccccc3)cn(COCc3ccccc3)c12`, 42.1%.
With `c1ccc2c(NCCCN3CCOCC3)c3oc4ccccc4c3nc2c1` the figure was -53.6% (active); with `COc1cccc(N2CCN(c3ncnc4c3[nH]c3ccc(F)cc34)C[C@H]2C)c1`, 27.5%.
For `O=[N+]([O-])c1cccc(-c2nc3cc4nc5ccccc5[nH]c4cc3n2)c1`, the growth is 95.5%.
With `Nc1ccccc1-c1ccn[nH]1` the figure was 101%.
The value for `CCN1CCN(C(=O)[C@]23CC[C@@H](C)[C@H](C)[C@H]2C2=CC[C@@H]4[C@@]5(C)C/C(=C/c6cccc(OC)c6OC)C(=O)C(C)(C)[C@@H]5CC[C@@]4(C)[C@]2(C)CC3)CC1` was 16.4%; that for `CCC[CH2][Sn]1([CH2]CCC)[O]C2C(CO)OC(n3ccc(N)nc3=O)C2[O]1` (stereo not given) was -82.9% (active).
